Where “and” joins values, the source holds several entries; their conditions need not be identical. Equal entries are not always repeated. Some structures have more than one record in an assay (separate samples or runs), and their calls can disagree. Calls of active or inactive are those of the source. Rule for the calls: active = hit-call score of the fitted dose curve at least 0.9, where 1 is the maximum; inactive = score below 0.9.
read-out: Glutathione S-Transferase (GSTA2), GSTA2 (gene 2939); test: LTEA_HepaRG_GSTA2: Life Technologies and Expression Analysis (LTEA) Assay for Glutathione S-Transferase (GSTA2) using HepaRG (AID 2283497); conditions: mRNA level, 48 h; actives raise or lower the signal
Protocol: LTEA_HepaRG is a cell based, multiplexed-readout assay that uses HepaRG, a human liver cell line, with measurements taken at 48 hours after chemical dosing on a 96-well plate.LTEA_HepaRG_GSTA2 is one of 102 assay component(s) measured in the LTEA HepaRG cell culture assay. It is a marker of Oxidative Stress.Data from the assay component LTEA_HepaRG_GSTA2 was analyzed into 1 endpoint. This assay endpoint, LTEA_HepaRG_GSTA2, was analyzed with bidirectional fitting relative to DMSO as the negative control and baseline of activity. Using a type of inducible reporter, measures of mRNA induction for gain or loss-of-signal activity can be used to understand regulation of transcription factor activity. To generalize the intended target to other relatable targets, this assay endpoint is annotated to the transferase intended target family, where the subfamily is alkyl and aryl transferase.
A total of 1060 chemcials from the ToxCast library were tested in eight-point concentration-response experiments. Cell culture and cytotoxicity assays were conducted at Thermo Fisher Scientific's Custom Services facility (Madison, WI). A single lot of human HepaRG cells (Thermo Fisher Scientific, Frederick, MD) was used for the cell culture experiments. 96-well format collagen type I coated plates of human HepaRG cells were prepared using established methods. Briefly, cryopreserved HepaRG cells were thawed, plated at a density of approximately 100,000 cells/well in HepaRG Thaw, Plate, and General Purpose media (HPRG770, Thermo Fisher Scientific), and incubated for 48 hours. 0.5% DMSO was selected as vehicle control to balance the requisite need of DMSO in HepaRG cultures to maintain differentiation (for example, baseline metabolism, proportions of hepatocytes vs. cholangiocytes), while enabling further hepatic receptor pathway activation (for example, PXR and CAR) in response to chemical exposure. 48 hours after plating, the culture medium was replaced with HepaRG Serum-Free Incudtion Media. Cells were exposed to each test chemical in duplicate and maintained in CO2 incubators for another 48 hours. Chemical plates were thawed to room temperature and 200x concentrations of treatment groups were prepared. 8-point conentration-reponse curves were made with the highest exposure at 100 uM, followed by half-log dilutions, all in 0.5% DMSO. Each test plate contained variouse controls, induction positive controls (1mM phenobarbital), cytotoxicity positive controls ([…] aflatoxin B1), vehicle controls (0.5% DMSO), and total lysis controls (0.5% DMSO). Cell morphology images were taken using an Essen IncuCyte FLR automated microscope, with six 96-well plates imaged in about 24 minutes. Images were captured and exported and JPEG files. Spent culture media was transfered to black-well plates for the LDH assay, and remaining media was sorted at -80 C for later use. Cells were treated with RLT buffer and frozen until shipped for gene expression analysis. Total RNA was isolated from the cell suspension in 75 uL of Buffer RLT (Qiagen, Germantown, MD 20874) by Quintiles/Expression Analysis (Durham, NC) using a custom isolation procedure. Total RNA from each plate well was transferred to a preamplification plate. Fluidigm's 96.96 Dynamic ArrayTM (Fluidigm, Amsterdam, the Netherlands) technology was used for gene expression analyses by quantitative reverse transcription polymerase chain reaction (qRT-PCR, performed by Quintiles/Expression Analysis, Durham, NC)89. Standard TaqManTM Assays (Applied Biosystems/ThermoFisher Scientific, Foster City, CA) were used to assess the expression of 93 genes selected based on their selectivity and sensitivity to important hepatic receptors known to be modulated by environmental chemicals; importance in human hepatocyte functionality; and hepatotoxicity. […]

Compound	AC50	outcome
Oc1ccc(Cl)cc1Cc1ccccc1	80.5 µM (active) and 92.2 µM (active)	inactive
CC(C)(C)C(O)/C(=C\c1ccc(Cl)cc1Cl)n1cncn1 (stereo not given)	27.3 µM (active)	
CNC(=O)/C=C(\C)OP(=O)(OC)OC		inactive
CC1(c2ccc(Oc3ccccc3)cc2)OC(=O)N(Nc2ccccc2)C1=O (stereo not given)	24.5 µM (active)	
COP(=O)(OC)OC=C(Cl)Cl		inactive
C#CCN1C(=O)COc2cc(F)c(N3C(=O)C4=C(CCCC4)C3=O)cc21		inactive
CCCN(CCC)c1c([N+](=O)[O-])cc(C(F)(F)F)cc1[N+](=O)[O-]		inactive
COP(=S)(OC)Oc1ccc([N+](=O)[O-])cc1		inactive
CNC(=O)CSP(=S)(OC)OC		inactive
CC(C)(C)C(O)C(Oc1ccc(Cl)cc1)n1cncn1 (stereo not given)		inactive
CN1CSC(=S)N(C)C1		inactive
OCCOc1ccccc1		inactive
O=C(O)COc1ccc(Cl)cc1Cl		inactive
O=C(Nc1ccccc1)Nc1cnns1	65.3 µM (active)	
N#CN		inactive
N#Cc1c(Cl)c(Cl)c(Cl)c(C#N)c1Cl	34 µM (active)	
ClC1C(Cl)C(Cl)C(Cl)C(Cl)C1Cl (stereo not given)		inactive
Cc1[nH]c(=O)n(C(C)(C)C)c(=O)c1Cl		inactive
O=C(O)CCCOc1ccc(Cl)cc1Cl		inactive

Compound	AC50	outcome
O=S(=O)(O)C(F)(F)C(F)(F)C(F)(F)C(F)(F)C(F)(F)C(F)(F)C(F)(F)C(F)(F)F	76.5 µM (active) [middle of 4 runs]	
O=[N+]([O-])/N=C1\NCCN1Cc1ccc(Cl)nc1	39.9 µM (active)	
CCOC1Oc2ccc(OS(C)(=O)=O)cc2C1(C)C (stereo not given)	82 µM (active)	
CCC(C)Nc1c([N+](=O)[O-])cc(C(C)(C)C)cc1[N+](=O)[O-] (stereo not given)		inactive
CCc1ccc(C(=O)NN(C(=O)c2cc(C)cc(C)c2)C(C)(C)C)cc1		inactive
Oc1cc(Cl)ccc1Oc1ccc(Cl)cc1Cl	83.7 µM (active)	inactive
O=C(O)C(F)(F)C(F)(F)C(F)(F)C(F)(F)C(F)(F)C(F)(F)C(F)(F)F		inactive
O=C1c2ccccc2C(=O)N1SC(Cl)(Cl)Cl		inactive
CNC(=O)Oc1cccc(N=CN(C)C)c1		inactive
CCCN(CCOc1c(Cl)cc(Cl)cc1Cl)C(=O)n1ccnc1	31.8 µM (active)	
CCC(C)(NC(=O)c1cc(Cl)c(C)c(Cl)c1)C(=O)CCl (stereo not given)	78.7 µM (active)	
CCN(CC)C(=O)SCc1ccc(Cl)cc1		inactive
C[C@H]1[C@H](c2ccc(Cl)cc2)SC(=O)N1C(=O)NC1CCCCC1	79.3 µM (active)	
CC(C)N(C(=O)COc1nnc(C(F)(F)F)s1)c1ccc(F)cc1	50 µM (active)	
CCC(C)(C)C(=O)OC1=C(c2ccc(Cl)cc2Cl)C(=O)OC12CCCCC2		inactive
O=S1OCC2C(CO1)C1(Cl)C(Cl)=C(Cl)C2(Cl)C1(Cl)Cl (stereo not given)	79.7 µM (active)	
COP(=S)(OC)Oc1ccc(SC)c(C)c1		inactive
Clc1ccccc1-c1nnc(-c2ccccc2Cl)nn1		inactive
CC(C)OC(=O)Nc1cccc(Cl)c1		inactive

— PubChem BioAssay (EPA / NIEHS)
